# Vaccinia mCherry: vaccinia inhibition (mCherry reporter); AID 720579; Potency, µM (titrated, usually from 36.5 µM), most hits filed as inhibitors; hit rate 0.63% among 310,000; Vaccinia virus mCherry reporter infection, fluorescence; calls by dose curve; tested in A549 cells; also: nearly all actives have a fitted effect of over 35% in size
# VACV Venus inh: inhibitors of vaccinia virus (Venus reporter) | Vaccinia virus Venus reporter expression, fluorescence | Potency, µM (top dose mostly 36.5 µM), usual class: inhibitors | AID 720580 | hit rate 0.46% among 330,000; calls by dose curve; tested in A549 cells; also: nearly all actives have a fitted effect of over 30% in size
# FMDV inh: antivirals against foot and mouth disease virus; Potency, µM (top dose mostly 57.9 µM), actives largely listed as inhibitors; hit rate 1.2% among 410,000; FMDV antiviral cell-based qHTS; AID 1159524; calls by dose curve; tested in HEK293T cells; also: read-out not given here; nearly all actives have a fitted effect of over 45% in size
# LASV entry inh: Lassa virus entry inhibition; Lassa virus pseudotype entry inhibition, cell reporter; Potency, µM (series often up to 37.9 µM), usual class: inhibitors; hit rate 1.2% among 300,000; AID 540256; calls by dose curve; tested in HEK293 cells; also: nearly all actives have a fitted effect of over 50% in size
# Marburg entry inh: blocks Marburg virus binding to or entry into cells; Marburg virus pseudotyped entry inhibition, cell reporter; Potency, µM (highest dose often 37.8 µM), usual class: inhibitors; hit rate 1.8% among 300,000; calls by dose curve; tested in HEK293 cells
# HCMV inh: blocks human cytomegalovirus replication | hit rate 4.5% among 410,000 | HFF cells, HCMV-luciferase reporter, 72 h; active compounds read low | activity change, negative = inhibition, % at 57.5 µM; in the data active = activity change below about -60%; inconclusive = no clear call, values can overlap the other calls; inactive = above about -39%
#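 Compounds were evaluated in HFFs infected with an HCMV luciferase reporter virus (MOI 1 PFU/cell). Luciferase in lysates collected 72 h post infection served as the replication measure.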
# A number is an active result; – = inactive; ? = inconclusive; · = not tested or not shown; + = active, no number; ! = not confirmed by another sample; [ ] = remark or other dose. Shown are actives, neighbours in structure and some others; about 6.5% of the full set was active somewhere.
SMILES,Vaccinia mCherry,VACV Venus inh,FMDV inh,LASV entry inh,Marburg entry inh,HCMV inh
CC(C)c1ccc(C(=O)Nc2cccc3cccnc23)cc1,–,–,–,–,–,–
Cc1cc(NC(=O)CCC(=O)N(c2ccccc2)C(C(=O)NC2CCCC2)c2ccc(F)cc2)no1 (stereo not given),–,–,–,–,–,–
CC(C)CCn1c(=O)c2cccnc2n(CC(=O)Nc2ccccc2)c1=O,–,–,–,·,?,–
CCOc1ccc2nc(N(Cc3cccnc3)C(=O)c3ccc4c(c3)OCCO4)sc2c1,–[7.34 µM],–[7.34 µM],–,–,·,–
O=[N+]([O-])c1cccn2cc(-c3ccc(Br)cc3)nc12,?,–,–,–,?,-62
CCOc1ccccc1/C=C/c1onc(C)c1S(=O)(=O)N1CCC(C(=O)N(CC)CC)CC1,–,–,–,?,·,+!
CC(C#N)Sc1ccc(S(=O)(=O)N2CCCCC2)cn1 (stereo not given),·,·,?,·,·,–
COc1cc(CN2CCN(S(=O)(=O)c3ccc(NC(C)=O)cc3)CC2)cc(OC)c1OC,–,–,–,–,·,-106
CCOC(=O)c1cnc2c(C)cc(Cl)cc2c1N1CCN(C)CC1,–,–,–,–,–,-62.0
CC(=O)c1cccc(NS(=O)(=O)c2ccc(NC(=O)N3CCCCC3)cc2)c1,–,–,?,?,2.24µM,-70.8
COc1ccc2cc(-c3cc(C(=O)OCC(=O)NC4CCS(=O)(=O)C4)c4ccccc4n3)ccc2c1 (stereo not given),?,–,–,3.5µM,3.2µM,–
COc1ccc2c(c1)[C@@]1(OCCC=C[C@@H]1C)C(=O)N2Cc1ccc(F)cc1,·,·,·,?,–,·
COc1ccccc1OCc1ccc(C(=O)Nc2ccncc2)o1,·,·,14µM,?,?,?
Nc1ncnc(NC2CCS(=O)(=O)C2)c1[N+](=O)[O-] (stereo not given),–,–,–,–,–,–
COc1ccc2c(c1)[C@@]1(OCCC=C[C@@H]1C)C(=O)N2Cc1ccc(Br)cc1,·,·,·,·,–,·
CC1(C2CC2)NC(=O)N(CC(=O)N2CCN(c3cccc(C(F)(F)F)c3)CC2)C1=O (stereo not given),–,–,35.5µM,–,–,?
Cc1ccc(C)c(NC(=O)CN(C)C(=O)c2cccc(S(=O)(=O)N3CCN(Cc4ccccc4)CC3)c2)c1,–,–,14.1µM,?,?,?
O=S(=O)(c1cccs1)N1CCN(c2ccnc3cc(Cl)ccc23)CC1,?,?,?,?,?,-60.3
COc1ccc(-c2cc(C(F)F)n3ncc(C(=O)Nc4ccc(C(=O)N5CCOCC5)cc4)c3n2)cc1,·,·,–,·,·,-67.5
CCOc1ccc(/C=C/C(=O)Nc2ccc3nc(N(CC)CC)cc(C)c3c2)cc1OC,–,–,–,?,11µM,–
CC(C)S(=O)(=O)N1CCN(c2nc(-c3cccs3)nc3ccccc23)CC1,–,–,·,·,·,·
Cc1cc(N2CCCCC2)nc(N2CCCCC2)n1,–,–,–,·,·,-61
COC(=O)CC=C1c2ccccc2C[C@H](OC)[C@@H]1C,·,·,·,·,–,·
Cc1c(N2C(=O)/C(=C\c3ccc(N(C)C)cc3)N(C)C2=S)c(=O)n(-c2ccccc2)n1C,–,–,–,–,–,-65
COc1ccc(C(=O)Nc2ccc(N3CCN(C(=O)c4ccccc4C)CC3)cc2)cc1,–,–,?,–,–,-82
SMILES,Vaccinia mCherry,VACV Venus inh,FMDV inh,LASV entry inh,Marburg entry inh,HCMV inh
COc1ccc(N(C(=O)c2snc(C(N)=O)c2N)C(C(=O)NCc2ccc(F)cc2)c2ccc(O)cc2)cc1 (stereo not given),–,–,–,2.8µM,?,–
Clc1nc(NCc2cccs2)c2[nH]cnc2n1,–,–,·,·,·,·
Cc1ccc(C(=O)NCCn2c(C)cc3ccccc32)cc1C,–,–,–,?,?,-69
CN1CCN(c2ccc(NC(=O)c3ccc(-c4ccc(Br)cc4)o3)cc2)CC1,?,–,–,?,?,–
CC#CCN1C(=O)NC(c2ccccc2)C(C(=O)OCC)=C1c1ccccc1 (stereo not given),·,·,·,·,–,·
COc1cc([N+](=O)[O-])cc(/C=N/NC(=O)c2ccc(NC(=O)c3ccc(C)cc3)cc2)c1O,–,–,?,?,1.12µM,-101.6
Cc1ccc(NC(=O)CSc2nc3ccc(NC(=O)c4ccco4)cc3s2)cc1,–,–,–,–,–,-62.4
c1ccc(-n2cnnc2SCc2cn3ccsc3n2)cc1,·,·,–,–,?,–
CN1CCN(c2ncc3nc(-c4cn(C)c5ccccc45)c(=O)n(CCC#N)c3n2)CC1,·,·,–,·,·,·
CC(=O)NCCNC(=O)c1cccc(NS(=O)(=O)c2ccc3c(c2)OCCO3)c1,–,–,–,–,–,–
CCN(CC)C(=O)C1CCCN(c2ncnc3c2cnn3-c2ccc(Cl)cc2)C1 (stereo not given),–,?,20µM,·,·,-67.6
C[C@H]1CCC/C=C/[C@@H]2C[C@H](O)C[C@H]2[C@@H](O)/C=C/C(=O)O1,–,?,–,0.4µM,0.28µM,-76
O=[N+]([O-])c1ccc(C[n+]2cccc3ccccc32)cc1,–,–,–,–,–,–
CCOc1ccccc1CNC(=O)Cn1cc2c(n1)-c1c(oc(C(=O)N3CCCC3)c1C)CC2,–,–,?,?,·,?
CCN(CC)CC(=O)Nc1ccc(-c2nc3cc(NC(=O)CN(CC)CC)ccc3o2)cc1,·,–,–,–,0.71µM,–
C/C(=N/NS(=O)(=O)c1ccc(CC(C)C)cc1)c1ccncc1,·,·,–,·,·,-66
CN(C)c1ccc(CNC(=O)CN2CCSc3ccc(S(=O)(=O)N(C)C)cc32)cc1,–,–,–,–,·,–
C=CC[n+]1c(-c2ccc(OC)cc2)csc1NNC(=O)Nc1ccccc1,–,–,·,?,–,?
O=C(Nc1c2c(nn1-c1ccc(Cl)cc1)CS(=O)(=O)C2)c1cccc(Cl)c1,–,–,?,?,·,–
CC(=O)c1ccc(F)c(-c2cc(C)cc3c2OC(CNC(=O)Cn2nc(C)nc2C)C3)c1 (stereo not given),–,–,–,·,·,·
CCOc1ccc(S(=O)(=O)c2c(C(=O)c3ccc(C)cc3)cnc3cc4c(cc23)OCCO4)cc1,–,–,–,–,?,-62
C=CCN=C1N[C@@H](c2ccc(Br)cc2)C(C(=O)OC)=C(C)N1Cc1ccccc1,–,–,·,·,·,·
Cc1ccc2c(c1)c1c(n2CC(O)CNC(CO)(CO)CO)CCCC1 (stereo not given),–,–,–,·,·,·
Cc1cccc(-n2c(Cn3nc(C)c([N+](=O)[O-])c3C)n[nH]c2=S)c1,·,–,–,–,–,-98
Cc1ccc(OCC(=O)c2cc(C)c(C)cc2C)c([N+](=O)[O-])n1,·,–,–,–,–,–
COc1ccc(C(=O)N2CCN(c3ncnc4c(-c5ccccc5)nsc34)CC2)cc1,–,–,?,–,–,–
Cc1ccc(C)c(N2CCN(C3CCCC(C)C3)CC2)c1 (stereo not given),–,–,?,?,5µM,–
COC(=O)c1cc(=O)n(CCc2ccc(OC)cc2)c(=Nc2ccc(F)c(Cl)c2)s1,–,–,22µM,·,–,?
O=C(N/N=C1\CC(c2ccccc2)Oc2ccccc21)c1cccnc1 (stereo not given),–,–,–,?,–,-83
COC(=O)c1sccc1S(=O)(=O)N1CCN(c2cccc(C)c2)C(C)C1 (stereo not given),–,–,–,?,·,–
